# PubChem BioAssay (NCATS)
# Several values for one entry are separate records, joined by “and”; a condition that tells them apart may be missing. Equal entries are not always repeated. Inconclusive results are not listed. A call without a number means that no potency is given here. Some structures have more than one record in an assay (separate samples or runs), and their calls can disagree. Activity calls are given as the source filed them. Calls follow the shape of the dose curve; as a rule, active = well fitted inhibition curve with a large enough effect; inconclusive = small, poorly fitted or top-dose-only effect; inactive = no such curve, though single readings can be large or run the other way.
# Test: qHTS assay for measurement of the activity of small molecule inhibitors on Zika virus induced Caspase-3 activity in human iPSC derived neural progenitor cells (hNPCs) (AID 1224857); also: nearly all actives have a fitted effect of over 65% in size
# Conditions: hNPCs ZIKV-induced caspase-3/7, Caspase-Glo luminescence, 6 h; series mostly up to 45.7 µM
# Description: National Center for Advancing Translational Sciences [NCATS]
# Johns Hopkins University School of Medicine
# Increase in the Caspase-3 activity indicates an activation of apoptosis cell death pathway caused by Zika virus infection in certain types of neuronal cells including human neural progenitor cells (hNPCs), astrocytes, and astrocytoma cell line (SNB-19). This cell-based caspase-3 activity assay measures the increased caspase-3 activity in the human iPSC derived neural progenitor cells (hNPCs) after a 6-hour Zika virus infection with a luminescence readout. A decrease in the luminescence signal in this assay by small molecule treatment indicates an inhibitory effect of that small molecule on the Zika virus induced caspase-3 activity that may correlate with its effect on reduction of Zika virus caused cell death.
# The medium for hNPCs consists of DMEM/F12, N2 supplement (ThermoFisher, Cat.# 17502048), NEAA (ThermoFisher, Cat. # 11140050), 2 ug/ml heparin, 2 uM cyclopamine, and B27 (ThermoFisher, Cat. # 17504044). A Caspase-Glo 3/7 assay kit (catalog number G8092; Promega, Madison, WI) was used to detect caspase-3 activity induced by Zika virus infection in human cells. The reagent mixture was reconstituted as described in the protocol from the manufacturer. Polystyrene tissue culture treated and PDL coated white plates were obtained from Greiner Bio-One (Monroe, NC). Cells were seeded in 384- or 1536-well assay plates and cultured at 37 C with 5% CO2 for 16 to 20 hours. The typical cell seeding density in the 1536-well plate assay is 350 cells/well in 3 ul medium for hNPCs in tissue culture treated plates. Compounds were added to cells and incubated for one hour before addition of ZIKV solution to cells (2 FFU/cell). After incubation at 37 C with 5% CO2 for 6 hours, the reagent mixture of Caspase-Glo 3/7 assay kit was added to each well, followed by incubation at room temperature for 30 minutes. The luminescence intensity of the assay plates was measured using a ViewLux plate reader (PerkinElmer). Data were normalized by using the cell-containing wells without ZIKV as a negative control (0% induction of caspase 3/7 activity) and wells containing ZIKV infected cells (Caspase-3 activity induced) as a positive control (100% induction of caspase 3 activity). The percentage inhibitions of the increased Caspase-3 activity by small molecule inhibitors were then calculated.
# Potency is read from the fitted curve at half-maximal effect.
row,Compound,Potency
1,CC(=O)CC(c1ccccc1)c1c(O)c2ccccc2oc1=O (stereo not given),inactive and 23.5 µM (active)
2,C[C@@H](CN1CC(=O)NC(=O)C1)N1CC(=O)NC(=O)C1,inactive
3,O=C(O)c1ccc(-n2nc(-c3ccccc3O)nc2-c2ccccc2O)cc1,inactive
4,CO[C@@H]1[C@@H](OC(N)=O)[C@@H](O)[C@H](Oc2ccc3c(O)c(NC(=O)c4ccc(O)c(CC=C(C)C)c4)c(=O)oc3c2C)OC1(C)C,inactive
5,COc1ccc(-c2ccc3cc(C(=O)O)ccc3c2)cc1C12CC3CC(CC(C3)C1)C2,inactive
6,CC(=O)Oc1ccccc1C(=O)Nc1ncc([N+](=O)[O-])s1,1.91 µM (active)
7,COC(=O)Nc1nc2ccc(C(=O)c3ccccc3)cc2[nH]1,inactive
8,O=S(=O)(O)CCS,inactive
9,O=C(N[C@H](CO)[C@H](O)c1ccc([N+](=O)[O-])cc1)C(Cl)Cl,inactive
10,Cc1cccc(N(C)C(=S)Oc2ccc3ccccc3c2)c1,inactive
11,Cc1noc(NS(=O)(=O)c2ccc(N)cc2)c1C,inactive
12,CCN1CCCC1CNC(=O)c1cc(S(N)(=O)=O)ccc1OC (stereo not given),inactive
13,CN(C)CCc1c[nH]c2ccc(CS(=O)(=O)N3CCCC3)cc12,inactive
14,Cc1ccc(S(=O)(=O)N[C@@H](Cc2ccccc2)C(=O)CCl)cc1,inactive
15,CCN[C@H]1C[C@H](C)S(=O)(=O)c2sc(S(N)(=O)=O)cc21,inactive
16,COc1ccc2c(c1)c(CC(=O)OCC(=O)O)c(C)n2C(=O)c1ccc(Cl)cc1,inactive
17,NC(N)=NC(N)=NCCc1ccccc1,inactive
18,CC(C)OC(=O)C(C(=O)OC(C)C)=C1SC=CS1,inactive
19,Nc1nc(F)nc2c1ncn2[C@@H]1O[C@H](CO)[C@@H](O)[C@@H]1O,inactive
20,C[C@@H]1CN(c2c(F)c(N)c3c(=O)c(C(=O)O)cn(C4CC4)c3c2F)C[C@H](C)N1,inactive

row,Compound,Potency
1,CC[C@H](NC(C)C)[C@H](O)c1ccc(O)c2[nH]c(=O)ccc12,inactive
2,NC(=O)c1ccc2[nH]ccc2c1,inactive
3,O=C(O)c1cccnc1,inactive
4,COc1cc(NCc2ccc3nc(N)nc(N)c3c2C)cc(OC)c1OC,inactive
5,COc1cc2c(Nc3ccc(Br)cc3F)ncnc2cc1OCC1CCN(C)CC1,inactive
6,CCOC(=O)[C@H](CCc1ccccc1)N[C@H]1CS[C@H](c2cccs2)CN(CC(=O)O)C1=O,inactive
7,COc1cc2ncnc(Nc3cccc(Cl)c3)c2cc1OC,inactive
8,COc1ccc(C(=O)CC(=O)c2ccc(C(C)(C)C)cc2)cc1,inactive
9,COc1cc(NS(=O)(=O)c2ccc(N)cc2)nc(OC)n1,inactive
10,N[C@@H](Cc1ccc(O)c(O)c1)C(=O)O,inactive
11,CCN(C)C(=O)Oc1cccc([C@H](C)N(C)C)c1,inactive
12,NC1(c2ccc(-c3nc4ccn5c(=O)[nH]nc5c4cc3-c3ccccc3)cc2)CCC1,inactive
13,S=P(N1CC1)(N1CC1)N1CC1,inactive
14,CNNCc1ccc(C(=O)NC(C)C)cc1,inactive
15,Clc1ccccc1CN1CCc2sccc2C1,inactive
16,CCCOc1ccc(C(=O)OCCN(CC)CC)cc1N,inactive
17,Cc1cc(NS(=O)(=O)c2ccc(N)cc2)no1,inactive
18,O=C(O)CCn1c2c(c3ccccc31)C[C@H](NS(=O)(=O)c1ccc(F)cc1)CC2,inactive
19,CN1CCCC(n2nc(Cc3ccc(Cl)cc3)c3ccccc3c2=O)CC1 (stereo not given),inactive
20,CNC(=O)c1cc(Oc2ccc(NC(=O)Nc3ccc(Cl)c(C(F)(F)F)c3)cc2)ccn1,inactive
